In PubChem BioAssay (EPA / NIEHS):
Inconclusive results are not listed. Calls of active or inactive are those of the source. The calls were made as follows, unless noted: active = hit-call score of the fitted dose curve at least 0.9, where 1 is the maximum; inactive = score below 0.9.

Assays:
[1] = ATG_M_32_TRANS: Attagene TRANS-FACTORIAL HepG2 Assay for M32 Transcription Factor (Internal Marker) (AID 2282984; active = hit-call score of the fitted dose curve at least 0.9, where 1 is the maximum;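 also: transcript level of a background control reporter unit measured by RT-PCR and capillary electrophoresis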); conditions: HepG2 Attagene TRANS M32 internal marker reporter
Outline: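 Capillary electrophoresis of 6-FAM-labelled reporter fragments gives the signal; data fitted for gain over DMSO negative control. Source: HepG2 cells bearing transient multiple reporter transcription units, 24 h exposure.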

[2] = biological target: Nuclear receptor subfamily 4 group A member 2 (Homo sapiens) (UniProt P43354); assay: ATG_NURR1_TRANS: Attagene TRANS-FACTORIAL HepG2 Assay for human Nuclear Receptor Related Protein 1 (NURR1) (AID 2282985; active = hit-call score of the fitted dose curve at least 0.9, where 1 is the maximum); conditions: HepG2 Attagene TRANS reporter, mRNA readout
Outline: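 HepG2 / transient MRTU transfection / 24 h compound exposure / RT-PCR + CE fluorescence of reporter mRNA / gain-of-signal vs DMSO.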

[3] = biological target: Transcriptional activator Myb (Homo sapiens) (UniProt P10242); assay: ATG_Myb_CIS: Attagene CIS-FACTORIAL HepG2 Assay for human Myeloblastosis (Myb) Proto-Oncogene Transcription Factor (AID 2282986); conditions: HepG2 Attagene CIS-FACTORIAL Myb reporter transcription; actives raise or lower the signal
Outline: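 Transiently transfected HepG2 cells, treated 24 h. Reporter mRNA quantified by RT-PCR/capillary electrophoresis; bidirectional fit relative to DMSO.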

[4] = biological target: Nuclear respiratory factor 1 (Homo sapiens) (UniProt Q16656); assay: ATG_NRF1_CIS: Attagene CIS-FACTORIAL HepG2 Assay for human Nuclear Respiratory Factor 1 (NRF1) Orphan Gene (AID 2282987); conditions: HepG2 NRF1 cis-element reporter, Attagene multiplex; actives raise or lower the signal
Outline: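 Cells (HepG2, transient MRTU transfection) are exposed to compound for 24 h, then RNA isolated and reporter mRNA amplified and fluorescently labelled. Fragments are separated by capillary electrophoresis; signal change is fitted bidirectionally relative to DMSO.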

[5] = ATG_NFI_CIS: Attagene CIS-FACTORIAL HepG2 Assay for human Nuclear Factor I (NFI) (AID 2282989); conditions: HepG2 cis-regulatory reporter, NFI response element transcription; actives raise or lower the signal
Outline: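 HepG2 cells transiently transfected with cis-element-driven multiplexed reporter transcription units, dosed for 24 h. Reporter mRNA quantified by RT-PCR, fluorescent labelling, HpaI digestion and capillary electrophoresis; bidirectional fit versus DMSO baseline.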

[6] = biological target: Myc proto-oncogene protein (Homo sapiens) (UniProt P01106); assay: ATG_Myc_CIS: Attagene CIS-FACTORIAL HepG2 Assay for human Myelocytomatosis (Myc) Proto-Oncogene Transcription Factor (AID 2282990); conditions: HepG2, Attagene cis-reporter transcription factor activity; actives raise or lower the signal
Outline: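 Read-out: fluorescent reporter mRNA fragments resolved by capillary electrophoresis after RT-PCR. Human HepG2 liver cells carried transfected cis-element reporter units and were dosed for 24 h. Gain or loss of signal fitted relative to DMSO baseline.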

[7] = ATG_NF_kB_CIS: Attagene CIS-FACTORIAL HepG2 Assay for human Nuclear Factor Kappa B (NF-kB) (AID 2282991); conditions: HepG2 Attagene cis-factorial NF-kB reporter mRNA; actives raise or lower the signal
Outline: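 Measures mRNA induction of an NF-kB-responsive cis-element reporter in HepG2 cells transfected with multiple reporter units, sampled 24 h post-dosing; quantified by fluorescence after RT-PCR and capillary electrophoresis, fitted for activation or inhibition against DMSO.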

[8] = ATG_NRF2_ARE_CIS: Attagene CIS-FACTORIAL HepG2 Assay for human Nuclear Factor Erythroid 2 Related Factor 2 (NFR2) response to Antioxidant Response Elements (ARE) (AID 2282992); conditions: HepG2 Attagene ARE/NRF2 reporter, transcription factor activity; actives raise or lower the signal;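 as to AC50: reporter mRNA level measured by RT-PCR and capillary electrophoresis fluorescence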
Outline: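 Multiplexed reporter mRNA profiling in HepG2 after a 24 h chemical exposure. Curves fitted in both directions relative to DMSO negative control.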

[9] = ATG_Oct_MLP_CIS: Attagene CIS-FACTORIAL HepG2 Assay for human Octamer-Binding Transcription Factor (Oct) (AID 2282993); conditions: HepG2 Attagene cis-factorial Oct reporter, mRNA; actives raise or lower the signal
Outline: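 HepG2 cells transiently transfected with cis-promoter-driven multiplexed reporter transcription units, dosed for 24 h. Reporter mRNA quantified by RT-PCR, fluorescent labelling, HpaI digestion and capillary electrophoresis; bidirectional fits versus DMSO baseline.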

[10] = biological target: Cellular tumor antigen p53 (Homo sapiens) (UniProt P04637); assay: ATG_p53_CIS: Attagene CIS-FACTORIAL HepG2 Assay for human p53 Transcription Factor (AID 2282994); conditions: HepG2 p53 cis-element reporter, Attagene mRNA; actives raise or lower the signal
Outline: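 Multiplexed reporter mRNA assay in human HepG2 liver cells; cis-regulated units report endogenous factor activity. Values come from bidirectional curve fitting against DMSO negative control after 24 h treatment.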

[11] = BSK_3C_TissueFactor: BioMAP Diversity Plus: 3C Assay for Tissue Factor Biomarker Activity (AID 2282997); conditions: BioMAP 3C HUVEC, tissue factor biomarker readout; actives raise or lower the signal
Outline: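 ELISA read-out of Tissue Factor levels on human umbilical vein endothelium collected 24 h after chemical dosing. Gain or loss of signal was fitted relative to DMSO.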

[12] = BSK_3C_uPAR: BioMAP Diversity Plus: 3C Assay for Urokinase-type plasminogen activator receptor (uPAR) Biomarker Activity (AID 2282998); conditions: BioMAP 3C HUVEC, uPAR biomarker ELISA; actives raise or lower the signal
Outline: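 Human umbilical vein endothelial primary cells were exposed to test chemical for 24 h. Cell-surface uPAR was then quantified by ELISA, and responses were fitted bidirectionally against DMSO as negative control and baseline.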

[13] = BSK_4H_Eotaxin3: BioMAP Diversity Plus: 4H Assay for Eotaxin 3 Biomarker Activity (AID 2283000); conditions: primary human endothelial cells (HUVEC); actives raise or lower the signal
Outline: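 Chemicals were added to human umbilical vein endothelium cultures, and Eotaxin-3 was quantified by ELISA at 24 h. Values were derived by bidirectional fitting with DMSO serving as negative control and activity baseline.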

[14] = biological target: human Peroxisome Proliferator-activated Receptor alpha (PPARa), PPARA (gene 5465) (UniProt Q07869); assay: ATG_PPARa_TRANS: Attagene TRANS-FACTORIAL HepG2 Assay for human Peroxisome Proliferator-activated Receptor alpha (PPARa) (AID 2283001; active = hit-call score of the fitted dose curve at least 0.9, where 1 is the maximum)
Outline: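 Measures transcriptional activity of an exogenous chimeric PPARa-Gal4 protein in transiently transfected HepG2 cells after 24 h dosing. Reporter mRNA quantified via RT-PCR and capillary electrophoresis; DMSO served as negative control.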

[15] = ATG_M_06_TRANS: Attagene TRANS-FACTORIAL HepG2 Assay for M06 Transcription Factor (Internal Marker) (AID 2282983; active = hit-call score of the fitted dose curve at least 0.9, where 1 is the maximum); conditions: HepG2 Attagene TRANS M06 internal marker reporter
Outline: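 Transfect HepG2 with MRTUs → dose compounds 24 h → isolate RNA, oligo(dT) RT → PCR with reporter primers → 6-FAM primer extension → HpaI digest → CE fragment analysis. Positive direction vs DMSO.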

[16] = BSK_3C_VCAM1: BioMAP Diversity Plus: 3C Assay for Vascular cell adhesion molecule 1 (VCAM1) Biomarker Activity (AID 2282999); conditions: BioMAP 3C HUVEC, VCAM1 ELISA, cytokine-stimulated; actives raise or lower the signal
Outline: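 Human umbilical vein endothelial cells (3C system), biomarker read by ELISA 24 h after dosing; bidirectional fit against DMSO baseline. Cytotoxicity tracked by SRB total-protein staining in parallel cultures at biomarker time.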

[17] = biological target: Oxysterols receptor LXR-beta (Homo sapiens) (UniProt P55055); assay: ATG_LXRb_TRANS: Attagene TRANS-FACTORIAL HepG2 Assay for human Liver X Receptor beta (LXRb) (AID 2282981; active = hit-call score of the fitted dose curve at least 0.9, where 1 is the maximum); conditions: HepG2 Attagene TRANS GAL4-LXRb reporter, mRNA
Outline: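 Gain-of-signal mRNA reporter endpoint, DMSO as negative control. Transiently transfected HepG2 cells carrying the NR-Gal4 chimera and GAL4-UAS reporter units were treated 24 h; transcripts quantified by RT-PCR and capillary electrophoresis fluorescence.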

[18] = biological target: Hepatocyte nuclear factor 4-alpha (Homo sapiens) (UniProt P41235); assay: ATG_HNF4a_TRANS: Attagene TRANS-FACTORIAL HepG2 Assay for human Hepatocyte Nuclear Factor 4 alpha (HNF4a) (AID 2282982; active = hit-call score of the fitted dose curve at least 0.9, where 1 is the maximum); conditions: HepG2 HNF4a transactivation reporter, mRNA readout
Outline: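 Gain-of-signal mRNA induction, relative to DMSO vehicle, was read after 24 h compound treatment of HepG2 cells bearing transfected GAL4-UAS reporters. Detection used RT-PCR, 6-FAM primer extension and capillary electrophoresis.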

Measured: AC50

Chain of Oxysterols receptor LXR-beta (Homo sapiens) (P55055 whole entry, looked up, the tested form may be a part): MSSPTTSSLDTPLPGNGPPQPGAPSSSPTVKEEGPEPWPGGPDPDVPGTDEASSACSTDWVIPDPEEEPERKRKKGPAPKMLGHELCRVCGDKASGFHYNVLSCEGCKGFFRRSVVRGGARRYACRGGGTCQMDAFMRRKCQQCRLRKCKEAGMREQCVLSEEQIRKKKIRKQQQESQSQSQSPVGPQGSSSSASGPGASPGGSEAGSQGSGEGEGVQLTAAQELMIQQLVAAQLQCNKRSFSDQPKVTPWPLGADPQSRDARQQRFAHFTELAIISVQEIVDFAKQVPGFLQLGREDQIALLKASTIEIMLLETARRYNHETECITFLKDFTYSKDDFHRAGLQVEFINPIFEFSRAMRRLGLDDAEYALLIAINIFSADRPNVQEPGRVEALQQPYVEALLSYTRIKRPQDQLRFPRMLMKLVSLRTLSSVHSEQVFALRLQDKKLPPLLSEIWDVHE
Chain of Hepatocyte nuclear factor 4-alpha (Homo sapiens) (P41235 whole entry, looked up, the tested form may be a part): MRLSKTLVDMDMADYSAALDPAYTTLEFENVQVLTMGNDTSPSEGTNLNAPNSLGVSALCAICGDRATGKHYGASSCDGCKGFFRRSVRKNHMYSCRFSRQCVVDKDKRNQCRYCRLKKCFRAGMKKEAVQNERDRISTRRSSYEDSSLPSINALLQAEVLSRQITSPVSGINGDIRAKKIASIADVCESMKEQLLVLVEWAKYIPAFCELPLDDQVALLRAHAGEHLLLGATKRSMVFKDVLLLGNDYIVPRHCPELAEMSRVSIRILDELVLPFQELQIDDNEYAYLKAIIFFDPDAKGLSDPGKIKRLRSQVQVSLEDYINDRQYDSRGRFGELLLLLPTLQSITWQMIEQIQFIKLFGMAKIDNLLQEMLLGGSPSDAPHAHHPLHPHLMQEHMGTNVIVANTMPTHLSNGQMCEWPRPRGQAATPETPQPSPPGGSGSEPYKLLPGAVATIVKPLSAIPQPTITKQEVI
Chain of Transcriptional activator Myb (Homo sapiens) (P10242 whole entry, looked up): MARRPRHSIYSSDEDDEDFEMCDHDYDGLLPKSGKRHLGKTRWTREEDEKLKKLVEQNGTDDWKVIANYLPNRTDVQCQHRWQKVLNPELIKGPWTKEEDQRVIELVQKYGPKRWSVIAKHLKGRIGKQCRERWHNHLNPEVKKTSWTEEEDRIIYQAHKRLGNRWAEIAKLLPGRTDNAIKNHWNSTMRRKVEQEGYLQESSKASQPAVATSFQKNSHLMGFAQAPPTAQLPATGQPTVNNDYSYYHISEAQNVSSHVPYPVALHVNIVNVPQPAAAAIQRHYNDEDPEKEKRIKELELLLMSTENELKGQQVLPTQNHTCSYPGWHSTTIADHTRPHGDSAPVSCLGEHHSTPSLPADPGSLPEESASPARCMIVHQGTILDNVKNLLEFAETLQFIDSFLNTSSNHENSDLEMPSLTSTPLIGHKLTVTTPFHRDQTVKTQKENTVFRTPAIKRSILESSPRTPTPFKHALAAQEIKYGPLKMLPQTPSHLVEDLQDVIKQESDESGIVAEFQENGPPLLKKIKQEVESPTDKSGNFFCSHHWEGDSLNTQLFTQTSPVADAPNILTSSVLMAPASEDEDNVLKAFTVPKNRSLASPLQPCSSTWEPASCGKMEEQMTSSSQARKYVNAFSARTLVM
Chain of Nuclear respiratory factor 1 (Homo sapiens) (Q16656 whole entry, looked up, the tested form may be a part): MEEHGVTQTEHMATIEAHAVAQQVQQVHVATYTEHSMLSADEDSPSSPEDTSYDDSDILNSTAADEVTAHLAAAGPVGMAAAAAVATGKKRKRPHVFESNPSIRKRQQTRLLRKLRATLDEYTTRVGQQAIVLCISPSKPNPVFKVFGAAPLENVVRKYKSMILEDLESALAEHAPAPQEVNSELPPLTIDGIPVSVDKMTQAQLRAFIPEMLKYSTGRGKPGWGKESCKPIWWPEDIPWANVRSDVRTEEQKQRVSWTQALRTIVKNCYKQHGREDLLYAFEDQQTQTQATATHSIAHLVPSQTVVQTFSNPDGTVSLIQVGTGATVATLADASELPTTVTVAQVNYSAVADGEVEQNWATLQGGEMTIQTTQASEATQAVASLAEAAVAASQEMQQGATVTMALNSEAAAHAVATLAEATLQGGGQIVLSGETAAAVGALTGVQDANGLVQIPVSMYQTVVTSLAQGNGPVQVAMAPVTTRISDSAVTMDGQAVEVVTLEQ
Chain of Cellular tumor antigen p53 (Homo sapiens) (P04637 whole entry, looked up): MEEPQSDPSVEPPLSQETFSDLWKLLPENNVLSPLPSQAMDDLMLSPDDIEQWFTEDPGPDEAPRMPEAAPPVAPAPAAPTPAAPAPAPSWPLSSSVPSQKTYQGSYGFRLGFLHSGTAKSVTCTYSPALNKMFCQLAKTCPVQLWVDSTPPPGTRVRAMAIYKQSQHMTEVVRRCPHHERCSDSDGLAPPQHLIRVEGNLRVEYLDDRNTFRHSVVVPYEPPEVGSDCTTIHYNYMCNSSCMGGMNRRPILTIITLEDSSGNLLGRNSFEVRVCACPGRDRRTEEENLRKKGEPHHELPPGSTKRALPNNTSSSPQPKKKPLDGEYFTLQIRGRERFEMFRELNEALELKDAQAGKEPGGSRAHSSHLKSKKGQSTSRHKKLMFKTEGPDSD
Chain of human Peroxisome Proliferator-activated Receptor alpha (PPARa), PPARA (gene 5465) (Q07869 whole entry, looked up, the tested form may be a part): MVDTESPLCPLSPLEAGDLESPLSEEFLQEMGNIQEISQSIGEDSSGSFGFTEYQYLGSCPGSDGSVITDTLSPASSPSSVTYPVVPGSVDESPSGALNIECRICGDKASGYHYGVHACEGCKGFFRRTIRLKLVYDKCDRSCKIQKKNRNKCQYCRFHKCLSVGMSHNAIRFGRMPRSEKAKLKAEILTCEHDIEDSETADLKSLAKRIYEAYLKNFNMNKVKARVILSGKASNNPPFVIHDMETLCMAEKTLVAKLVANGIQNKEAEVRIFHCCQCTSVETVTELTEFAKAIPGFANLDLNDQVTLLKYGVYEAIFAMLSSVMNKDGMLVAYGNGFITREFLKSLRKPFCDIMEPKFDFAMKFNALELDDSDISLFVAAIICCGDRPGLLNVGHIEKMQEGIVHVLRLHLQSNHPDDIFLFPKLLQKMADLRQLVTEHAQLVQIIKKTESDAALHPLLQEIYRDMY
Chain of Nuclear receptor subfamily 4 group A member 2 (Homo sapiens) (P43354 whole entry, looked up): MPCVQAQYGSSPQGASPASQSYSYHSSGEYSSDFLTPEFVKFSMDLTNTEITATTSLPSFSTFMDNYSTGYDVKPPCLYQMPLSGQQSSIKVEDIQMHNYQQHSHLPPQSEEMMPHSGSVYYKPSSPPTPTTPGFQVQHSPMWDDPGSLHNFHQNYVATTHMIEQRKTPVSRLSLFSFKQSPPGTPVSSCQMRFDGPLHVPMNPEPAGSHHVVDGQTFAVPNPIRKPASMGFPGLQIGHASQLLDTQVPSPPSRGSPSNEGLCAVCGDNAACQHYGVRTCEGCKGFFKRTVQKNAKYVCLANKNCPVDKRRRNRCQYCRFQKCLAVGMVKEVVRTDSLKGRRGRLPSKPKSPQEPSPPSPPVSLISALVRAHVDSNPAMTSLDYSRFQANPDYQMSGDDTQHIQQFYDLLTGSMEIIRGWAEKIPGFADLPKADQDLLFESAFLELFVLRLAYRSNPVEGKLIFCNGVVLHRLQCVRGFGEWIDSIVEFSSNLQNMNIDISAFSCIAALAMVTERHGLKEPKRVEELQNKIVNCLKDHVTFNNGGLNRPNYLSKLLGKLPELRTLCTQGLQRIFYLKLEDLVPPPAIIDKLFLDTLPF
Chain of Myc proto-oncogene protein (Homo sapiens) (P01106 whole entry, looked up, the tested form may be a part): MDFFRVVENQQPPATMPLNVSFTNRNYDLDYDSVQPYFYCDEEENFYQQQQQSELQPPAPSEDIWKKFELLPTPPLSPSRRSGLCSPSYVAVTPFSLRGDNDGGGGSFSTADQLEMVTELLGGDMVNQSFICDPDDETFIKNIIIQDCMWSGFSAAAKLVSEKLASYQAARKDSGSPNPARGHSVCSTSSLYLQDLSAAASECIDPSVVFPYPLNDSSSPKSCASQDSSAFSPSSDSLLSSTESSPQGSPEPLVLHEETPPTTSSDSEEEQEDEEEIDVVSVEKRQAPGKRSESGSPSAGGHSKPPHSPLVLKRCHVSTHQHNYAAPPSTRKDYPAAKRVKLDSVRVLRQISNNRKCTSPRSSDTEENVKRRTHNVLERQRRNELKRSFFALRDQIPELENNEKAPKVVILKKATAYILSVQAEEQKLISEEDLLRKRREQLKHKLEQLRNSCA

O=C(NS(=O)(=O)/C=C/c1ccccc1)c1ccc(F)cc1Cl
not listed: [15] | [16] | [17] | [18]
inactive: all other assays above

Clc1nc(Cl)c(Cl)c(Cl)c1Cl
active: [8] 11.2 µM | [16] 16.5 µM
not listed: [13] | [14] | [17] | [18]
inactive: all other assays above

CCNc1ccccc1
not listed: [1] | [10] | [13] | [17] | [18]
inactive: all other assays above

CCN(C(=O)c1cc(C)cc(OC[C@H](C)Nc2ccncc2)c1)C(C)C
active: [8] 8.92 µM
not listed: [10] | [13] | [14] | [17] | [18]
inactive: all other assays above

O=C(OC[C@H]1O[C@@H](OC(=O)c2cc(O)c(O)c(OC(=O)c3cc(O)c(O)c(O)c3)c2)[C@H](OC(=O)c2cc(O)c(O)c(OC(=O)c3cc(O)c(O)c(O)c3)c2)[C@@H](OC(=O)c2cc(O)c(O)c(OC(=O)c3cc(O)c(O)c(O)c3)c2)[C@@H]1OC(=O)c1cc(O)c(O)c(OC(=O)c2cc(O)c(O)c(O)c2)c1)c1cc(O)c(O)c(OC(=O)c2cc(O)c(O)c(O)c2)c1
active: [11] 7.77 µM | [16] 11.2 µM
not listed: [1] | [2] | [10] | [13]
inactive: all other assays above

COC(=O)c1ccccc1O
active: [17] 25.5 µM | [9] 59.6 µM
not listed: [10] | [13] | [14] | [16] | [18]
inactive: all other assays above

O=C(O)CC(O)C(=O)O (centres undefined)
not listed: [1] | [2] | [7] | [13] | [16] | [17] | [18]
inactive: all other assays above

C[C@](N)(Cc1ccc(O)c(O)c1)C(=O)O
not listed: [1] | [14] | [16] | [17]
inactive: all other assays above

O=c1n(CC2CO2)c(=O)n(CC2CO2)c(=O)n1CC1CO1 (centres undefined)
active: [5] 47 µM | [6] 58.4 µM | [7] 31.7 µM | [8] 7.56 µM | [9] 48.5 µM | [10] 24.7 µM | [11] 11.3 µM | [12] 20 µM | [13] 23.2 µM
inactive: [17] | [18] | [15] | [2] | [3] | [4] | [14]

CNS(=O)(=O)c1cc(C(=O)N2CCC(CCN3C4CCC3CC(n3c(C)nc5ccccc53)C4)(c3cccc(F)c3)CC2)c(Cl)cc1F (centres undefined)
active: [7] 5.18 µM | [8] 2.71 µM | [10] 6.99 µM | [12] 16.7 µM | [13] 30.9 µM
not listed: [14] | [16] | [17] | [18]
inactive: all other assays above

O=P(OC(CCl)CCl)(OC(CCl)CCl)OC(CCl)CCl
active: [2] 32 µM | [3] 144 µM | [5] 187 µM | [6] 143 µM | [9] 103 µM | [11] 8.26 µM
inactive: [15] | [1] | [4] | [7] | [8] | [12] | [14]
